Counter-ions that a name gives are not always drawn. ± gives the standard deviation of the averaged measurements.
What was measured:
[1] = system: Saccharomyces cerevisiae BY4741 SeMeCo community; assay: mean cell size (pixel area) (pixels); higher = larger cells; conditions: 10 µM; 24 h; SM minimal medium
Method in brief: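 A fluorescent Saccharomyces cerevisiae BY4741 community carrying four plasmids was used, with each plasmid complementing one auxotrophy and bearing a fluorescent marker. An overnight preculture at OD600 = 1.0 was diluted to OD600 = 0.3, and 70 µl went into 384-well plates acoustically predosed with drug (final 10 µM) in SM medium for 24 h. After paraformaldehyde fixation, cells were imaged by automated confocal microscopy and analysed in Harmony, giving the mean cell pixel area per well. Each value is the average of 3 replicates. Same SeMeCo high-content imaging drug screen: Selleck FDA-approved drugs at 10 µM, 24 h in SM medium, 384-well plates, 3 replicates.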

[2] = system: Saccharomyces cerevisiae BY4741 SeMeCo community; assay: z-score of prototroph abundance vs DMSO median; higher = larger share of this subpopulation than in DMSO controls; conditions: 10 µM; 24 h; SM minimal medium; subpopulation (auxotrophy): Prototroph
Method in brief: (§1)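 Subpopulation abundance was reported as a z-score against the median of vehicle wells. The Saccharomyces cerevisiae BY4741 community, carrying four plasmids that each restored one auxotrophy and encoded a distinct fluorescent protein, was grown 24 h in minimal SM medium in 384-well plates holding library drugs at 10 µM final. Cells were paraformaldehyde-fixed and imaged by automated confocal microscopy, with single-auxotroph fluorescent strains used for thresholds and autofluorescence correction.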

[3] = system: Saccharomyces cerevisiae BY4741 SeMeCo community; assay: z-score of subpopulation abundance vs DMSO median, subpopulation auxotrophic for M; higher = larger share of this subpopulation than in DMSO controls; conditions: 10 µM; 24 h; SM minimal medium; subpopulation (auxotrophy): M
Method in brief: as §1

[4] = system: Saccharomyces cerevisiae BY4741 SeMeCo community; assay: z-score of subpopulation abundance vs DMSO median, subpopulation auxotrophic for U; higher = larger share of this subpopulation than in DMSO controls; conditions: 10 µM; 24 h; SM minimal medium; subpopulation (auxotrophy): U
Method in brief: as §1

[5] = system: Saccharomyces cerevisiae BY4741 SeMeCo community; assay: z-score of subpopulation abundance vs DMSO median, subpopulation auxotrophic for H; higher = larger share of this subpopulation than in DMSO controls; conditions: 10 µM; 24 h; SM minimal medium; subpopulation (auxotrophy): H
Method in brief: as §1

[6] = system: Saccharomyces cerevisiae BY4741 SeMeCo community; assay: z-score of subpopulation abundance vs DMSO median, subpopulation auxotrophic for LU; higher = larger share of this subpopulation than in DMSO controls; conditions: 10 µM; 24 h; SM minimal medium; subpopulation (auxotrophy): LU
Method in brief: as §1

[7] = system: Saccharomyces cerevisiae BY4741 SeMeCo community; assay: z-score of subpopulation abundance vs DMSO median, subpopulation auxotrophic for HM; higher = larger share of this subpopulation than in DMSO controls; conditions: 10 µM; 24 h; SM minimal medium; subpopulation (auxotrophy): HM
Method in brief: as §1

[8] = system: Saccharomyces cerevisiae BY4741 SeMeCo community; assay: z-score of subpopulation abundance vs DMSO median, subpopulation auxotrophic for HU; higher = larger share of this subpopulation than in DMSO controls; conditions: 10 µM; 24 h; SM minimal medium; subpopulation (auxotrophy): HU
Method in brief: as §1

[9] = system: Saccharomyces cerevisiae BY4741 SeMeCo community; assay: z-score of subpopulation abundance vs DMSO median, subpopulation auxotrophic for UM; higher = larger share of this subpopulation than in DMSO controls; conditions: 10 µM; 24 h; SM minimal medium; subpopulation (auxotrophy): UM
Method in brief: as §1

[10] = system: Saccharomyces cerevisiae BY4741 SeMeCo community; assay: z-score of subpopulation abundance vs DMSO median, subpopulation auxotrophic for HL; higher = larger share of this subpopulation than in DMSO controls; conditions: 10 µM; 24 h; SM minimal medium; subpopulation (auxotrophy): HL
Method in brief: as §1

[11] = system: Saccharomyces cerevisiae BY4741 SeMeCo community; assay: z-score of subpopulation abundance vs DMSO median, subpopulation auxotrophic for HLU; higher = larger share of this subpopulation than in DMSO controls; conditions: 10 µM; 24 h; SM minimal medium; subpopulation (auxotrophy): HLU
Method in brief: as §1

[12] = system: Saccharomyces cerevisiae BY4741 SeMeCo community; assay: z-score of subpopulation abundance vs DMSO median, subpopulation auxotrophic for HLM; higher = larger share of this subpopulation than in DMSO controls; conditions: 10 µM; 24 h; SM minimal medium; subpopulation (auxotrophy): HLM
Method in brief: as §1

[13] = system: Saccharomyces cerevisiae BY4741 SeMeCo community; assay: z-score of subpopulation abundance vs DMSO median, subpopulation auxotrophic for LUM; higher = larger share of this subpopulation than in DMSO controls; conditions: 10 µM; 24 h; SM minimal medium; subpopulation (auxotrophy): LUM
Method in brief: as §1

[14] = system: Saccharomyces cerevisiae BY4741 SeMeCo community; assay: z-score of subpopulation abundance vs DMSO median, subpopulation auxotrophic for L; higher = larger share of this subpopulation than in DMSO controls; conditions: 10 µM; 24 h; SM minimal medium; subpopulation (auxotrophy): L
Method in brief: as §1

[15] = system: Saccharomyces cerevisiae BY4741 SeMeCo community; assay: z-score of subpopulation abundance vs DMSO median, subpopulation auxotrophic for LM; higher = larger share of this subpopulation than in DMSO controls; conditions: 10 µM; 24 h; SM minimal medium; subpopulation (auxotrophy): LM
Method in brief: as §1

[16] = system: Saccharomyces cerevisiae BY4741 SeMeCo community; assay: z-score of subpopulation abundance vs DMSO median, subpopulation auxotrophic for HUM; higher = larger share of this subpopulation than in DMSO controls; conditions: 10 µM; 24 h; SM minimal medium; subpopulation (auxotrophy): HUM
Method in brief: as §1

[17] = system: Saccharomyces cerevisiae BY4741 SeMeCo community; assay: z-score of subpopulation abundance vs DMSO median, subpopulation auxotrophic for HLUM; higher = larger share of this subpopulation than in DMSO controls; conditions: 10 µM; 24 h; SM minimal medium; subpopulation (auxotrophy): HLUM
Method in brief: as §1

| Structure (SMILES) | mean cell size [1] | z-score of prototroph abundance [2] | z-score of subpopulation abundance [3] | z-score of subpopulation abundance [4] | z-score of subpopulation abundance [5] | z-score of subpopulation abundance [6] | z-score of subpopulation abundance [7] | z-score of subpopulation abundance [8] | z-score of subpopulation abundance [9] | z-score of subpopulation abundance [10] | z-score of subpopulation abundance [11] | z-score of subpopulation abundance [12] | z-score of subpopulation abundance [13] | z-score of subpopulation abundance [14] | z-score of subpopulation abundance [15] | z-score of subpopulation abundance [16] | z-score of subpopulation abundance [17] |
| --- | --- | --- | --- | --- | --- | --- | --- | --- | --- | --- | --- | --- | --- | --- | --- | --- | --- |
| CONC(=O)Nc1ccc(-c2sc3c(c2CN(C)C)c(=O)n(-c2ccc(OC)nn2)c(=O)n3Cc2c(F)cccc2F)cc1 [Relugolix] | 12.2 ± 0.23 | 0.18 | -1.52 | 0.32 | 0.68 | -0.09 | -0.86 | 0.09 | -0.12 | -0.26 | 0.32 | -0.07 | 0.11 |  |  |  |  |
| CCCCCOc1ccccc1/C(=C\SC)n1ccnc1 [Neticonazole Hydrochloride] | 11.8 ± 0.13 | -8.79 | -1.87 | -1.45 | 16.5 |  | 3.53 | 6.23 | 14.5 | 4.4 | 2.52 | 23.8 | 3.33 | -1.5 | -1.01 | 6.29 | 13 |
| O=C(O)CCC(=O)Nc1ccc(S(=O)(=O)Nc2nccs2)cc1 [Succinylsulfathiazole] | 12.52 ± 0.1 | 0.73 | -0.13 | 0.33 | -1.14 | -0.4 | -0.78 |  | 0.02 | -0.84 | -0.43 | -1.01 |  |  | -0.35 |  | -0.62 |
| C[C@@H](c1ncncc1F)[C@](O)(Cn1cncn1)c1ccc(F)cc1F [Voriconazole] |  | -11.6 | 0.27 | -0.12 | 12.8 | 1.96 | 10.2 | 9.96 | 16.4 |  | 16.6 |  |  |  | 1.93 | 14.4 |  |
| CC[C@H]1OC(=O)[C@H](C)[C@@H](O[C@H]2C[C@@](C)(OC)[C@@H](O)[C@H](C)O2)[C@H](C)[C@@H](O[C@@H]2O[C@H](C)C[C@H](N(C)C)[C@H]2O)[C@](C)(O)C[C@@H](C)C(=O)[C@H](C)[C@@H](O)[C@]1(C)O [Erythromycin thiocyanate] | 12.1 ± 0.14 | 0.64 | 0.78 | 0.41 | -1.72 |  | 0.23 | -0.7 | 0.06 | -0.71 | -0.56 | -0.68 | -0.09 | -0.64 | 0.36 | -0.41 | 0 |
| COc1cccc2c1C(=O)c1c(O)c3c(c(O)c1C2=O)CC(O)(C(=O)CO)CC3OC1CC(N)C(O)C(C)O1 (configuration not stated) [Doxorubicin (Adriamycin) HCl] | 13.68 ± 0.1 |  | -6.37 |  | 4.08 | 8.06 | -2.19 | 8.36 | 0.38 | 2.67 | 12.3 |  | 4.19 |  | -0.36 | 2.39 | 12.9 |
| CN(Cc1cnc2nc(N)nc(N)c2n1)c1ccc(C(=O)N[C@@H](CCC(=O)O)C(=O)O)cc1 [Methotrexate disodium] | 15.01 ± 0.07 | 0.74 | -6.18 | -4.34 | 15.3 |  | 1.68 | -1.36 | -5.52 | 10.8 | 0.91 | 14.3 | -1.74 | -0.58 | -1.46 | -2.01 | 19.8 |
| CC(C(=O)O)c1cccc(C(=O)c2ccccc2)c1 (configuration not stated) [Ketoprofen] | 12.4 ± 0.2 | -0.62 | -0.04 |  | 0.99 | 0.57 | 0.55 | -0.66 | -0.3 | 1.42 | 0.39 |  | 1.22 |  | 1.24 | -0.02 |  |
| COc1cc2c(cc1OC)[C@@H]1Cc3ccc(OC)c(OC)c3CN1CC2 [Rotundine] | 12.5 ± 0.15 | -0.12 | 0.07 | 0.7 | 0.05 |  | -0.02 | 0.17 | -0.01 | 0.52 | 0.67 | -0.41 | -0.04 | -0.28 | -0.15 | 0.14 | 0.13 |
| CS(=O)(=O)c1ccc([C@@H](O)[C@@H](CF)NC(=O)C(Cl)Cl)cc1 [Florfenicol] |  | 0.5 | -1.1 | 0.29 | -0.98 | -0.09 | -1.52 | 0 | -0.38 |  | -0.45 | -0.4 |  |  | -0.75 |  |  |
| N=C(N)NC(=O)c1nc(Cl)c(N)nc1N [Amiloride HCl] | 12.59 ± 0.11 | -0.41 | 1.46 | -1.58 |  | -0.38 | 1.25 | -2.41 | -1.89 | 1.51 | -0.5 | 3.24 | 0.19 |  | 3.94 |  | 0.53 |
| O=C1CCc2cc(OCCCCc3nnnn3C3CCCCC3)ccc2N1 [Cilostazol] | 12.32 ± 0.082 | 0.97 | -0.68 | -0.86 | 0.02 | -0.63 | -0.41 | -0.16 |  |  | -0.44 | -0.55 | -0.52 |  | -0.83 |  | -0.57 |
| CN(C)CCC=C1c2ccccc2C(C)(C)c2ccccc21 [Melitracen hydrochloride] | 12 ± 0.24 | 1 | -0.28 | -0.05 | -1.7 | -0.8 | -0.45 | -0.73 | -0.21 | -1.23 | -1.72 |  | -0.83 |  | -0.58 | -0.78 | -0.56 |
| C[C@@H]1[C@H](O)[C@@H](C)/C=C/C=C/C=C/C=C/C=C/C=C/C=C/[C@H](O[C@@H]2O[C@H](C)[C@@H](O)[C@H](N)[C@@H]2O)C[C@@H]2O[C@](O)(C[C@@H](O)C[C@@H](O)[C@H](O)CC[C@@H](O)C[C@@H](O)CC(=O)O[C@H]1C)C[C@H](O)[C@H]2C(=O)O [Amphotericin B] | 9.69 ± 0.22 | -19.9 | -8.72 |  |  |  | 0.42 | 10.5 | 29.4 | 8.48 | 31.3 | 12.6 | 29.1 | -2.03 | -0.85 | 75.7 | 163 |
| CCOC(=O)C1=C[C@]2(CC)CCCN3CCc4c(n1c1ccccc41)[C@@H]32 [Vinpocetine] | 12.3 ± 0.23 | -0.9 | 2.07 | 0.11 |  |  |  | -0.02 | 1.1 | 0.11 | -0.1 | 0.39 | 0.25 | 0.01 |  | 0.65 | 0.54 |

Source: the supplement of paper PMC8975748
